Results as given in PubChem BioAssay AID1159580 (chemical genetic matrix, 2015).
Out of some 5,500 compounds screened, about 2,000 (36%) were called active. Roughly 18% stayed inconclusive and do not appear here. Rule as the data show it: active = normalized growth mostly below about 0.91 (no sharp cut-off); inconclusive = no clear call, values can overlap the other calls; inactive = mostly above about 0.92. The list shows a part of the results.

Experiment: chemical genetic growth profiling, strain panel (AID 1159580);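 also: tested at 20 µM; growth read once vehicle control cultures reached saturation at 30 °C; 1 = growth at the plate median or of vehicle wells; lower values mean less growth of the strain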
Details: growth OD

Measured: normalized growth

CN[C@@H]1[C@H](O)[C@H](NC)[C@H]2O[C@@]3(O)C(=O)C[C@@H](C)O[C@H]3O[C@@H]2[C@H]1O
inactive: S. cerevisiae deletion strains, locus YJR075W, strain HOC1, hits give low values 1.01 | S. cerevisiae deletion strains, locus YKL009W, strain mrt4, hits give low values 1.02 | S. cerevisiae deletion strains, locus YKL068W, hits give low values 1.01 | S. cerevisiae deletion strains, locus YKL085W, strain MDH1 (second series), hits give low values 1.01 | S. cerevisiae deletion strains, locus YKL085W, strain MDH1, hits give low values 1.01 | S. cerevisiae deletion strains, locus YKL160W, strain elf1, hits give low values 1.01 | S. cerevisiae deletion strains, locus YKL190W, strain CNB1, hits give low values 1 | S. cerevisiae deletion strains, locus YKR001C, strain vps1, hits give low values 1.02 | S. cerevisiae deletion strains, locus YKR026C, strain gcn3, hits give low values 1.01 | S. cerevisiae deletion strains, locus YKR091W, strain srl3, hits give low values 1 | S. cerevisiae deletion strains, locus YLL001W, strain dnm1, hits give low values 1.02 | S. cerevisiae deletion strains, locus YLL026W, hits give low values 1 | S. cerevisiae deletion strains, locus YLL041C, strain sdh2, hits give low values 0.999 | S. cerevisiae deletion strains, locus YLR027C, strain aat2, hits give low values 1.01 | S. cerevisiae deletion strains, locus YLR039C, strain RIC1, hits give low values 1.05 | S. cerevisiae deletion strains, locus YLR058C, strain SHM2, hits give low values 1.01 | S. cerevisiae deletion strains, locus YLR102C, strain apc9, hits give low values 1.02 | S. cerevisiae deletion strains, locus YLR113W, strain HOG1, hits give low values 0.967 | S. cerevisiae deletion strains, locus YLR221C, strain rsa3, hits give low values 0.981 | S. cerevisiae deletion strains, locus YLR258W, strain gsy2, hits give low values 0.999 | S. cerevisiae deletion strains, locus YLR262C, strain YPT6 (second series), hits give low values 1.05 | S. cerevisiae deletion strains, locus YLR262C, strain YPT6, hits give low values 1.06 | S. cerevisiae deletion strains, locus YLR268W, strain sec22, hits give low values 1.04 | S. cerevisiae deletion strains, locus YLR320W, strain mms22, hits give low values 0.974 | S. cerevisiae deletion strains, locus YLR330W, strain CHS5, hits give low values 1.01 | S. cerevisiae deletion strains, locus YLR342W, strain FKS1 (second series), hits give low values 1 | S. cerevisiae deletion strains, locus YLR342W, strain FKS1, hits give low values 1.02 | S. cerevisiae deletion strains, locus YLR357W, strain rsc2, hits give low values 1 | S. cerevisiae deletion strains, locus YLR370C, strain arc18, hits give low values 0.995 | S. cerevisiae deletion strains, locus YLR371W, strain rom2, hits give low values 1.02 | S. cerevisiae deletion strains, locus YLR384C, strain iki3, hits give low values 1.01 | S. cerevisiae deletion strains, locus YLR418C, strain cdc73, hits give low values 1.03 | S. cerevisiae deletion strains, locus YML016C, strain PPZ1, hits give low values 1.01 | S. cerevisiae deletion strains, locus YML032C, strain rad52, hits give low values 1.04 | S. cerevisiae deletion strains, locus YML120C, strain ndi1, hits give low values 1 | S. cerevisiae deletion strains, locus YML124C, strain tub3, hits give low values 1.02 | S. cerevisiae deletion strains, locus YMR058W, strain fet3, hits give low values 1.01 | S. cerevisiae deletion strains, locus YMR078C, strain ctf18, hits give low values 1.02 | S. cerevisiae deletion strains, locus YMR125W, strain sto1, hits give low values 0.99 | S. cerevisiae deletion strains, locus YMR129W, hits give low values 0.999 | S. cerevisiae deletion strains, locus YMR205C, strain PFK2, hits give low values 1 | S. cerevisiae deletion strains, locus YMR223W, strain ubp8, hits give low values 1.01 | S. cerevisiae deletion strains, locus YMR231W, strain pep5, hits give low values 1 | S. cerevisiae deletion strains, locus YMR263W, strain SAP30, hits give low values 1.01 | S. cerevisiae deletion strains, locus YMR307W, strain GAS1, hits give low values 1.03 | S. cerevisiae deletion strains, locus YNL067W, strain RPL9B, hits give low values 1.02 | S. cerevisiae deletion strains, locus YNL071W, strain lat1, hits give low values 0.996 | S. cerevisiae deletion strains, locus YNL128W, strain TEP1, hits give low values 1.02 | S. cerevisiae deletion strains, locus YNL153C, strain GIM3, hits give low values 1 | S. cerevisiae deletion strains, locus YNL183C, strain NPR1, hits give low values 0.94 | S. cerevisiae deletion strains, locus YNL209W, strain ssb2, hits give low values 0.999 | S. cerevisiae deletion strains, locus YNL233W, strain BNI4, hits give low values 1.02 | S. cerevisiae deletion strains, locus YNL248C, strain rpa49, hits give low values 0.954 | S. cerevisiae deletion strains, locus YNL250W, strain rad50, hits give low values 1.02 | S. cerevisiae deletion strains, locus YNL271C, strain bni1, hits give low values 1.01 | S. cerevisiae deletion strains, locus YNL298W, strain CLA4, hits give low values 1.03 | S. cerevisiae deletion strains, locus YNL307C, strain MCK1, hits give low values 1.03 | S. cerevisiae deletion strains, locus YNL322C, strain KRE1 (second series), hits give low values 1 | S. cerevisiae deletion strains, locus YNL322C, strain KRE1, hits give low values 1.01 | S. cerevisiae deletion strains, locus YNR049C, strain mso1, hits give low values 1.01 | S. cerevisiae deletion strains, locus YNR052C, strain pop2, hits give low values 1.02 | S. cerevisiae deletion strains, locus YOL006C, strain TOP1, hits give low values 1.08 | S. cerevisiae deletion strains, locus YOL012C, strain htz1 0.978 | S. cerevisiae deletion strains, locus YOL147C, strain pex11, hits give low values 1.02 | S. cerevisiae deletion strains, locus YOR001W, strain rrp6, hits give low values 1.02 | S. cerevisiae deletion strains, locus YOR061W, strain CKA2, hits give low values 1.02 | S. cerevisiae deletion strains, locus YOR069W, strain VPS5, hits give low values 1.01 | S. cerevisiae deletion strains, locus YOR070C, strain gyp1, hits give low values 1 | S. cerevisiae deletion strains, locus YOR080W, strain dia2, hits give low values 1.01 | S. cerevisiae deletion strains, locus YOR083W, strain WHI5, hits give low values 0.982 | S. cerevisiae deletion strains, locus YOR106W, strain vam3, hits give low values 1.02 | S. cerevisiae deletion strains, locus YOR136W, strain idh2, hits give low values 1.02 | S. cerevisiae deletion strains, locus YOR144C, strain elg1, hits give low values 1.02 | S. cerevisiae deletion strains, locus YOR184W, strain ser1, hits give low values 1.03 | S. cerevisiae deletion strains, locus YOR231W, strain MKK1, hits give low values 0.953 | S. cerevisiae deletion strains, locus YOR265W, strain rbl2, hits give low values 1.01 | S. cerevisiae deletion strains, locus YOR270C, strain vph1, hits give low values 1.01 | S. cerevisiae deletion strains, locus YOR290C, strain snf2, hits give low values 0.978 | S. cerevisiae deletion strains, locus YOR316C, strain cot1, hits give low values 1.01 | S. cerevisiae deletion strains, locus YPL051W, strain arl3, hits give low values 1.01 | S. cerevisiae deletion strains, locus YPL055C, strain LGE1, hits give low values 1.02 | S. cerevisiae deletion strains, locus YPL078C, strain atp4, hits give low values 1.02 | S. cerevisiae deletion strains, locus YPL106C, strain sse1, hits give low values 0.991 | S. cerevisiae deletion strains, locus YPL240C, strain hsp82, hits give low values 0.995 | S. cerevisiae deletion strains, locus YPL241C, strain CIN2, hits give low values 1.01 | S. cerevisiae deletion strains, locus YPL256C, strain CLN2, hits give low values 0.962 | S. cerevisiae deletion strains, locus YPR119W, strain clb2, hits give low values 1.02 | S. cerevisiae deletion strains, locus YPR141C, strain kar3, hits give low values 1.02 | S. cerevisiae deletion strains, locus YPR163C, strain tif3, hits give low values 1.02 | S. cerevisiae deletion strains, locus YPR167C, strain met16, hits give low values 1.03 | S. cerevisiae deletion strains, strain wtn01, hits give low values 1.03 | S. cerevisiae strains, strain wild type, hits give low values 1.01
